FLuc modulator = counter-screen for miR-21 project: firefly luciferase inhibitors or activators; 360,000 compounds, 6.9% hits; Potency, µM (titrated, usually from 57.5 µM), for the others: top-dose activity change, negative = inhibition, actives largely listed as inhibitors; P08659; purified FLuc, Km substrates, luminescence inhibition;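 also: plate controls were vehicle for no effect and reference inhibitor for full effect; nearly all actives have a fitted effect of over 55% in size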
Target sequence (P08659 whole entry, looked up): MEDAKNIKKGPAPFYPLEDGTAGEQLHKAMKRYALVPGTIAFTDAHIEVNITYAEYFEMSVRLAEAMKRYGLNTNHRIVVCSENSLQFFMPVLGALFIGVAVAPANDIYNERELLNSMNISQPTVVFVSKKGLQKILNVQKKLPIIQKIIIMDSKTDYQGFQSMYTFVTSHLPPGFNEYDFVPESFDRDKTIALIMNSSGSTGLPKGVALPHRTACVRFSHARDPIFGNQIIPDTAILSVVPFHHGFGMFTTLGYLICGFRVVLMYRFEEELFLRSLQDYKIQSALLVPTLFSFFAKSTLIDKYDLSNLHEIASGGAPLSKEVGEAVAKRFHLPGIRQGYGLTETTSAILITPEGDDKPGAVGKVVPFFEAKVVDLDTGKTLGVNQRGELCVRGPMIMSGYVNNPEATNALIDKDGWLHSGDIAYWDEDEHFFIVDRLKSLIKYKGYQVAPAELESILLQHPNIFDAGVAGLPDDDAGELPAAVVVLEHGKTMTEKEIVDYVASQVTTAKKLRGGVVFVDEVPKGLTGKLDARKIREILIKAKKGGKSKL
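Purified P. pyralis luciferase, 10 nM final, with Km-level 10 uM D-luciferin and 10 uM ATP in 50 mM Tris acetate pH 7.5, 10 mM Mg acetate, 0.01% Tween-20, 0.05% BSA; 6-point qHTS titration about 60 µM downward; luminescence read.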
ELG1 genotox = inducers of genotoxicity in HEK293T ELG1-luciferase cells | HEK293T ELG1-luciferase reporter, luminescence, 16 h | Potency, µM (series often up to 46 µM), without a hit: top-dose activity change, positive = activation, usual class: activators | 330,000 compounds, 1.3% hits; also: % of control where 0% means no effect; nearly all actives have a fitted effect of over 60% in size
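16 hr compound incubation (37 °C, 5% CO2) of HEK293T cells carrying luciferase-tagged ELG1; luciferase then measured by ONE-Glo luminescence after 30 min at RT.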
SMN2 splice enh = increases expression of the SMN2 splice variant; HEK293 SMN2-luciferase splicing reporter, luminescence, 30-36 h; Potency, µM (titrated, usually from 46.1 µM), inactives show at the top dose activity change, positive = activation, usual class: activators; 210,000 compounds, 2.8% hits; AID 1458; also: % of control where 0% means no effect; nearly all actives have a fitted effect of over 55% in size
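HEK293 cells carry an SMN2 minigene-luciferase reporter in which exon 7 inclusion puts luciferase in frame. Cells were seeded at 2000 cells/well, attached for 10-12 hours, then exposed to compounds for 30-36 hours at 37C before ONE-Glo luminescence.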
Rab9 promoter act = activates the Rab9 promoter. Huh7 Rab9 promoter-luciferase reporter, luminescence, 24 h. Potency, µM (highest dose often 9.22 µM), for inactives: top-dose activation, negative = inhibition, hits mostly activators. 320,000 compounds, 2.8% hits; also: % of control where 0% means no effect; nearly all actives have a fitted effect of over 60% in size
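Luciferase signal after 10 min detection reagent at ambient indicates Rab9 promoter upregulation; stably transfected Huh7 cells were treated 24 h with compound in DMSO at 37 °C, 5% CO2.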
NPC1 promoter act = activates the NPC1 promoter; Huh7 NPC1 promoter luciferase reporter, 24 h; Potency, µM (series often up to 9.22 µM), for the others: top-dose activation, usual class: activators; 320,000 compounds, 2.4% hits; AID 485313; also: % of control where 0% means no effect; nearly all actives have a fitted effect of over 60% in size
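Luminescence from an NPC1 promoter-driven luciferase reporter in stably transfected Huh7 cells was measured after 24 h compound treatment at 37 °C, followed by 10 min ambient incubation with luciferase detection reagent.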
* marks the source's active call; other numbers are inactive results; ? = inconclusive; / = no result given; [ ] = remark or other dose. Only some compounds are listed: those with a hit (about 7.5% of all), similar ones and a draw of the others. Calls follow the shape of the dose curve; as a rule, active = well fitted curve in the direction sought with a large enough effect; inconclusive = small, poorly fitted or top-dose-only effect, or another doubt; inactive = no such curve, though single readings can be large; an effect the other way counts as inactive or inconclusive. Potency is read from the fitted curve at half-maximal effect.

SMILES | FLuc modulator | ELG1 genotox | SMN2 splice enh | Rab9 promoter act | NPC1 promoter act
Cc1ccc(C2c3c(oc4ccccc4c3=O)C(=O)N2CCCN2CCOCC2)o1 (configuration not stated) | 2.8% | 6.7% | 7.08µM* | 0.7% | 1.6%
Cc1ccc(-c2cc(NC(=O)c3ccccc3Cl)on2)cc1 | ? | / | 12.6µM* | / | /
COc1ccc(C(=O)N/N=C/c2cn[nH]c2-c2ccc(OC)cc2OC)cc1 | ? | 0.8% | -7.2% | 2.4% | 0.7%
O=C(Nc1ccccc1N1CCCCC1)c1ccc(-c2cccc(Cl)c2)o1 | -10.5% | 3.8% | -40.3% | -2.4% | 3.5%
CC1CCCN(C(=O)c2cc3c(=O)n4ccccc4nc3s2)C1 (configuration not stated) | 16.9µM* | 16.4µM* | / | ? | ?
COc1ccc(C(=O)NC(=S)SCC(=O)O)cc1 | ? | -0.1% | / | 1.7% | 0.7%
Clc1ccc(OCCCc2nc(-c3ccncc3)no2)c(Cl)c1 | -16.2% | -4.9% | -26.4% | -2.1% | -0.6%
CCCc1cc(C(=O)Nc2cc(Br)ccc2O)no1 | ? | 13µM* | ? | 25.3% | 16.0%
COc1ccc(-c2nc3c4ccccc4[nH]c(=O)n3n2)cc1 | 8.49µM* | / | 5.6% | / | /
COc1ccccc1-c1nn2c(C3COc4ccccc4O3)nnc2s1 (configuration not stated) | ? | -4.6% | 3.0% | 0.5% | -2.9%
CCOC(=O)N1CCN(C(=O)c2cc3c(s2)-c2c(C)cccc2OC3)CC1 | -4.2% | -0.3% | / | 0.3% | 1.2%
N/C(Cn1cncn1)=N\OC(=O)c1ccc(Cl)cc1 | 4.0% | 4.0% | -1.7% | 1.9% | -2.7%
Cc1ccc(Nc2nnc(SC3CCOC3=O)s2)cc1 (configuration not stated) | 16.9µM* | 2.6% | 13.9% | -3.0% | 6.5%
O=c1c2ccccc2nnn1-c1ccc(Br)cc1 | ? | ? | / | 2.24µM* | 3.16µM*
Cc1ccc(O)c(N=Nc2nccs2)c1 | 9.53µM* | 23.1µM* | / | -8.7% | -1.4%
Cn1c(=O)n(C)c2cc(NS(=O)(=O)c3ccc(Br)cc3)c(NCc3ccccc3)cc21 | ? | / | 7.08µM* | / | /
COc1ccc(/C=C/C(=O)c2nc3ccccc3n2CC(=O)c2ccc(OC)cc2)cc1 | 9.53µM* | -7.0% | 9.6% | -5.0% | -2.6%
COc1cc(C(=O)Nc2ccc3oc(-c4cccnc4)nc3c2)cc(OC)c1OC | 3.3% | -6.7% | -43.9% | -1.6% | -1.7%
O=C(N/N=C/c1cccc2ccccc12)c1cc(C2CC2)[nH]n1 | 10.7µM* | 2.0% | / | 17.3% | 16.5%
CSc1nc2ccc(NC(=O)CSc3nnc(N)s3)cc2s1 | 21.3µM* | ? | 9.2% | 15.5% | 8.6%
Cc1ccccc1/C=N/Nc1nc2ccccc2c(=O)n1O | 15.1µM* | 17.0% | / | 7.3% | 12.6%
Cc1ccc(-c2cc(C(F)F)n3ncc(C(=O)N4CCCc5ccccc54)c3n2)cc1 | 2.4% | 4.9% | 5.8% | -2.2% | -4.4%
O=C(O)CCc1ccc(-c2ccc(Br)cc2)n1Cc1ccco1 | 3.6% | -0.5% | -6.2% | -6.1% | -2.6%
O=C(NCc1ccc2c(c1)CCO2)Nc1ccccc1 | 15.1µM* | ? | / | 3.16µM* | 3.55µM*
CCOc1cc(/C=N/Nc2ccccc2Cl)ccc1OCC(=O)O | 21.3µM* | ? | 0.1% | 0.2% | 12.3%
SMILES | FLuc modulator | ELG1 genotox | SMN2 splice enh | Rab9 promoter act | NPC1 promoter act
CCCCNCCOCCOc1ccc(F)cc1 | -0.4% | 0.6% | -12.2% | 0.2% | 0.2%
CC(C)NC(=S)N/N=C/c1sc(N2CCCCC2)nc1-c1cccs1 | 3.01µM* | 8.8% | -15.2% | 13.2% | -4.3%
NNC(=O)Cn1c(COc2ccc(Cl)cc2)nc2ccccc21 | 12µM* | 4.8% | 6.4% | 2.5% | -4.6%
O=C(COC(=O)c1ccccc1O)NNC(=O)c1ccc(Br)cc1 | -1.2% | -0.7% | / | -4.5% | -2.1%
Cc1ccc(-c2ccc(=O)n(CC(=O)Nc3ccc(C)cc3Cl)n2)cc1 | 5.3% | / | 4.6% | / | /
O=C(Nc1nc2n(n1)C(c1ccc(F)cc1)C=C(c1ccccc1)N2)c1cccc([N+](=O)[O-])c1 (configuration not stated) | 0.4% | / | / | / | /

From PubChem BioAssay
